Assay [1] can be described thus: inhibitors of TNFa-induced NFkB p65 translocation, primary screen, imaging, HUVEC, MLSMR starter and 10KST1 sets (AID 438;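 active = inhibition above 20% together with a positive visual image hit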;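 note: compound added about 3h40 before a 20 min TNFalpha stimulation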;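 for inhibition: signal is the nuclear over cytoplasmic p65 intensity ratio per well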). To be noted: HUVEC TNFa-induced p65 nuclear translocation; cell count: measured here: nuclei count (cytotoxicity indicator), at 2.08 µM; inhibition: at 2 µM, stronger effect = higher value, 0% TNFa-plus-vehicle, 100% no-TNFa wells.
Assay [2] can be described thus: inhibitors of mutant huntingtin aggregation, primary screen, imaging, exon1htt(103Q)mCFP cells, high-content imaging (AID 483).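 For nuclei count: percent of the per-plate median nuclei count of sample wells.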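 Note: compound exposure lasted 3 days before fixation.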 To be noted: exon1htt(103Q)mCFP cell line, aggregate imaging, at 2 µM; inhibition of aggregation: stronger effect = higher value; nuclei count: measured here: cell count, toxicity.
The nature of assay [3]: inhibitors of E-selectin induction by TNFa, primary screen, imaging, HUVEC, immunofluorescence, MLSMR starter and 10KST1 sets (AID 487;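 active = visually confirmed hit in the image check and inhibition above 20%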;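 for inhibition: signal is fraction of cell area covered by stained E-selectin grains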;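 for nuclei count: 100% = median nuclei count of all wells on the same plate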). To be noted: HUVEC TNFalpha-induced E-selectin immunofluorescence imaging, at 2 µM; inhibition: stronger effect = higher value; nuclei count: measured here: cell number, toxicity.
The target of assay [4] is Voltage-gated potassium channel subunit beta-2 (Rattus norvegicus) (UniProt P62483). Nature of the assay: KvBeta enzyme negative modulators, primary screen, biochemical, NADPH fluorescence (AID 622;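 active = fluorescence slope higher than the sample average by over 3 SD, cut at about -0.22 in these data, passing the limit was not always enough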;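 note: slope of raw intensity against log time taken from 70 to 1610 s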). To be noted: recombinant KvBeta, 4-cyanobenzaldehyde reduction, at 10 µM, stronger effect = higher value.
Assay [5] shares this target. Nature of the assay: KvBeta positive modulators, primary screen, biochemical, NADPH fluorescence (AID 623;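 active = NADPH fluorescence slope more negative than the mean of all samples by about 3 SD, 99.7% confidence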;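 note: fluorescence intensity change per second fitted from 20 to 320 s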). To be noted: Recombinant KvBeta, NADPH fluorescence decrease slope, 10 min; at 10 µM; stronger effect = lower value.
Assay [6] addresses Alpha-2C adrenergic receptor (Homo sapiens) (UniProt P18825). Nature of the assay: modulators of alpha2C/GIRK thallium flux, primary screen, cell-based, HEK293 alpha2C/GIRK1/2 (AID 624;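 active = fluorescence slope after compound addition differing from the mean of all screened samples at 99.7% confidence, in either direction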;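 note: slope of fluorescence ratio to pre-addition baseline per second over 15 to 24 s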). To be noted: thallium flux BTC fluorescence, at 10 µM, actives lie on both sides.
A short description of assay [7]: inhibitors of Sendai virus-induced IRF3 signaling, primary screen, TLR/RLR signaling modifier project, cell-based, Sendai virus stimulus, luciferase, 10K MLSCN set (AID 602276;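 active = inhibition at or above 50% at 10 µM; inactive = inhibition below 50%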;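 note: firefly luciferase from ISG56 promoter only with Renilla not read in this screen; 0% = Sendai virus plus DMSO and 100% = medium plus DMSO without virus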). To be noted: HEK293 RL24 IRF3 luciferase reporter, at 10 µM, stronger effect = higher value.
A short description of assay [8]: inhibitors of poly I:C-induced TLR3 signaling, primary screen, cell-based, poly I:C stimulus, luciferase, 10K MLSCN set (AID 602277;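 active = inhibition of the reporter signal at or above 50%; inactive = inhibition below 50%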). To be noted: HEK293-TLR3 RL24 IRF3 luciferase reporter, at 10 µM, stronger effect = higher value.

Calls of active or inactive are those of the source.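 Rule for the calls, unless noted: active = visual image review flags a hit and inhibition of aggregation exceeds 20%; inconclusive = visual hit but inhibition at or below 20%; inactive = no hit on visual image review.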

Chain of Voltage-gated potassium channel subunit beta-2 (Rattus norvegicus) (P62483 whole entry, looked up): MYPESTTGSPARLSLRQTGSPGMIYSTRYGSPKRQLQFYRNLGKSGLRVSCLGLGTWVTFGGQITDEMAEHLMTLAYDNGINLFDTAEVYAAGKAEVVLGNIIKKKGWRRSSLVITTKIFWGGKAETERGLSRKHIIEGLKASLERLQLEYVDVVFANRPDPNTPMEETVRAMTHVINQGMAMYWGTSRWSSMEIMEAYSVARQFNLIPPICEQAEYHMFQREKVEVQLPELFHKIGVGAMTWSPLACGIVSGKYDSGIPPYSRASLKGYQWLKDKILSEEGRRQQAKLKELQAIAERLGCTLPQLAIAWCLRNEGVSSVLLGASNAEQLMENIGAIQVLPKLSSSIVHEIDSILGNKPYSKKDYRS
Chain of Alpha-2C adrenergic receptor (Homo sapiens) (P18825 whole entry, looked up): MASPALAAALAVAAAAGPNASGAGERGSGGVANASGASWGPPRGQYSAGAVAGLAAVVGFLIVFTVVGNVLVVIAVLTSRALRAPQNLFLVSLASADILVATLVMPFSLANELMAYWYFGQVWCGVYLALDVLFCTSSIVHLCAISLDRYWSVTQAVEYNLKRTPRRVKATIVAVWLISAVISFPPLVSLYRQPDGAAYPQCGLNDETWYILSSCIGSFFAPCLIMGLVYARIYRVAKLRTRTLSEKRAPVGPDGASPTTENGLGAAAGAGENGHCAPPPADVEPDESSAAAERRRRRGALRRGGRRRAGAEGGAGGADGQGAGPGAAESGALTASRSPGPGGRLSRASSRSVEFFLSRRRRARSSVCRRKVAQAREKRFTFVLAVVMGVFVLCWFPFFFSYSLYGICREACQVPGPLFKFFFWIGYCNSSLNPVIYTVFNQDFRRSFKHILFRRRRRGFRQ

`CCOc1cc(C2NC(=O)NC(O)(C(F)(F)F)C2C(=O)c2ccccc2)ccc1OC` (stereo not drawn): the cell count in assay [1] came to 383. Besides, the inhibition is 6.8% (inactive) in assay [1], -51% (inactive) in assay [3], 5.58% (inactive) in assay [7] and 11.7% (inactive) in assay [8]. Moreover, the inhibition of aggregation in assay [2] is 4.9% (inactive). The nuclei count was 86.1% in assay [2] and 121% in assay [3]. In assay [4], the fluorescence slope was -0.378 (inactive). In assay [5], the NADPH fluorescence slope was 3.5e-05 (inactive). Besides, the slope in assay [6] was 0.00542 (inactive).
Turning to `CC1=C(C(=O)OC2CCCCC2)C(c2cccnc2)n2ncnc2N1` (stereo not drawn), the cell count in assay [1] worked out at 271. Further, the inhibition in assay [1] was -9.3% (inactive); in assay [3], 21.9% (inactive); in assay [7], 7.24% (inactive); in assay [8] it was 26.4% (inactive). In addition, the inhibition of aggregation in assay [2] is 10.8% (inactive). In addition, the values for the nuclei count in assay [2] and in assay [3] were 77.6% and 34.7%, respectively. Moreover, the fluorescence slope in assay [4] was -0.327 (inactive). Moreover, the NADPH fluorescence slope in assay [5] is -6.6e-06 (inactive). The slope in assay [6] is 0.00388 (inactive).
Regarding `O=C(Cn1c(=O)sc2ccccc21)NCCOc1ccccc1F`, the cell count in assay [1] came out at 780. Besides, the inhibition in assay [1] was -12% (inactive); in assay [3], 36.2% (inactive); in assay [7], 0.0246% (inactive); in assay [8], 6.19% (inactive). In assay [2], the inhibition of aggregation is -3.1% (inactive). For the same molecule, the nuclei count amounted to 104% in assay [2] and 108% in assay [3]. Further, in assay [4], the fluorescence slope is -0.514 (inactive). For the same molecule, the NADPH fluorescence slope in assay [5] was -9e-06 (inactive). Moreover, the slope in assay [6] was 0.00676 (inactive).
For `Cc1[nH]nc(N=CC2=C(O)CC(C)(C)CC2=O)c1-c1ccccc1`, the cell count in assay [1] is 551. The inhibition in assay [1] was -8.6% (inactive); in assay [3], 15.4% (inactive); in assay [7], -16.8% (inactive); in assay [8], 13.8% (inactive). The inhibition of aggregation in assay [2] is -3.5% (inactive). In addition, the nuclei count in assay [2] was determined as 85.2%; in assay [3], 95.3%. For the same molecule, the fluorescence slope in assay [4] was -0.344 (inactive). Also, in assay [5], the NADPH fluorescence slope is -2.3e-05 (inactive). Also, the slope in assay [6] was 0.00489 (inactive).
As to `COCCNC(=O)C(c1ccncc1)N(C(=O)Cn1nnc2ccccc21)c1ccc(OC)cc1` (stereo not drawn), the cell count in assay [1] was 679. The inhibition is 8.2% (inactive) in assay [1], 8.4% (inactive) in assay [3], -0.74% (inactive) in assay [7] and 25.1% (inactive) in assay [8]. Besides, the inhibition of aggregation in assay [2] is -3.2% (inactive). Besides, the nuclei count stood at 100% in assay [2] and 99.8% in assay [3]. Besides, in assay [4], the fluorescence slope was -0.481 (inactive). Also, the NADPH fluorescence slope in assay [5] is -4.3e-05 (inactive). The slope in assay [6] was 0.00706 (inactive).
As to `O=C(Cn1nc(Cc2ccncc2)c2ccccc2c1=O)N1CCc2ccccc2C1`, the cell count in assay [1] worked out at 726. In addition, the inhibition is -7.3% (inactive) in assay [1], -57.6% (inactive) in assay [3], -3.59% (inactive) in assay [7] and 15.5% (inactive) in assay [8]. Further, the inhibition of aggregation in assay [2] was -6.8% (inactive). The nuclei count in assay [2] was determined as 103%; in assay [3], 122%. For the same molecule, the fluorescence slope in assay [4] was -0.527 (inactive). In addition, in assay [5], the NADPH fluorescence slope was -2.1e-05 (inactive). The slope in assay [6] is 0.0064 (inactive).
In the case of `O=C(Nn1cnnc1)C1Cc2ccccc2CN1S(=O)(=O)c1ccc(F)cc1` (stereo not drawn), the cell count in assay [1] was 326. Moreover, the inhibition is -6.7% (inactive) in assay [1], 0.9% (inactive) in assay [3], 14.1% (inactive) in assay [7] and 24.9% (inactive) in assay [8]. In addition, in assay [2], the inhibition of aggregation is 7.4% (inactive). For the same molecule, the values for the nuclei count in assay [2] and in assay [3] were 95.2% and 95.6%, respectively. In addition, the fluorescence slope in assay [4] is -0.481 (inactive). Moreover, in assay [5], the NADPH fluorescence slope is -2.7e-05 (inactive). Further, the slope in assay [6] is 0.00658 (inactive).
For the molecule `OCCn1c(-c2ccc3c(c2)OCO3)csc1=Nc1ccccc1`, the cell count in assay [1] came out at 565. Moreover, the inhibition was 0.2% (inactive) in assay [1], -41.5% (inactive) in assay [3], -34% (inactive) in assay [7] and -121% (inactive) in assay [8]. Moreover, in assay [2], the inhibition of aggregation is -0.6% (inactive). Further, the nuclei count in assay [2] is 66.3%; in assay [3] it was 112%. Moreover, the fluorescence slope in assay [4] is -0.59 (inactive). Further, the NADPH fluorescence slope in assay [5] was -2.7e-05 (inactive). In addition, in assay [6], the slope was 0.00284 (inactive).
